Tgondii IFNg: T. gondii growth inhibition with IFN-gamma, primary screen, cell-based. Toxoplasma gondii growth in IFN-gamma-treated host cells; stronger effect = lower value. activity change, negative = inhibition, % (test concentration not listed). hit rate 3.8% among 69,000; in the data active = activity change below about -70%, passing the limit was not always enough;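 note: host cells are HeLa cells infected with Toxoplasma gondii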
* hit, by the source's call; ! = not confirmed by another sample. The entries come from a sample that favours hits as a whole.

SMILES	Tgondii IFNg
COc1ccc(NC(=O)Nc2ccc(-c3nc(-c4cc(C)ccc4C)co3)cc2)c(OC)c1	-17
c1ccc(N2CCCN(Cc3ccncc3)CC2)cc1	6
Cc1noc(CN(C)Cc2cc3cc4c(cc3[nH]c2=O)CCC4)n1	-5
CCCCCCCCCCCCCCCC[n+]1ccccc1	-91*
COCCCNC(=O)c1ccccc1C(=O)Nc1cc(C(F)(F)F)cc(C(F)(F)F)c1	37
COc1ccc(S(=O)(=O)N(C)C[C@@H]2OCCCC[C@H](C)Oc3ccc(NC(=O)Cc4ccccc4)cc3C(=O)N([C@H](C)CO)C[C@@H]2C)cc1	-92*
CSc1nsc(SC)c1C(=O)NCc1ccc2c(c1)OCO2	99
C=C(C)CN(CC)C(=O)CCc1c(C)nn(C)c1C	4
CCOC(=O)N1CCC2(CC1)OC(=O)C(C)=C2C(=O)NCc1cccc(OC)c1OC	8
Cc1ccc(-c2coc(-c3ccc(NC(=O)Cc4cccs4)cc3)n2)cc1	-53
COC(=O)CCC(=O)N1CCc2c([nH]c3ccccc23)C1c1ccc(SC)cc1 (centres undefined)	57
O=C1CCc2cc(S(=O)(=O)N3CCN(C(=O)C45CC6CC(CC(C6)C4)C5)CC3)cc3c2N1CCC3	-55
CC1(C)CC(NC(=O)c2ccco2)CC(C)(C)N1	-9
Cn1c(SCC(=O)C(C)(C)C)nnc1-c1cc(C(C)(C)C)nn1Cc1ccc(F)cc1	-42
COc1cccc(-c2nn(-c3ccccc3)cc2CN2CCC(CN3CCOCC3)CC2)c1	-10
Cc1cc(C)n(Cc2nc(-c3ccc(NC(=O)c4ccc(C)c(C)c4)cc3)oc2C)n1	-88*
CCC(=O)Nc1ccc2c(c1)OC[C@H](C)N(Cc1ccccc1)C[C@H](C)[C@@H](OC)CN(C)C2=O	173
COc1ccccc1C(C)N(C)C(=O)c1cccc(F)c1OC (centres undefined)	-54
O=C(c1ccc(-c2cccc3c2OCC3)nc1)N1CCCN(c2ncccn2)CC1	-20
CC(C)CNC(=O)CC1CC2(CCN(C(=O)N3CCCC3)CC2)Oc2ccccc21 (centres undefined)	4
CC(C)(C)OC(=O)N1CCc2[nH]nc(Nc3ccccc3)c2C1	-5
COc1ccc(F)c(F)c1CN1CCCC(OCc2ccccn2)C1 (centres undefined)	10
COc1cc(C(=O)N2CCC3(CC2)NC(=O)c2ccc(Cl)cc2N3)cc(OC)c1OC	132
O=C(Cn1ncc2c(N3CCN(c4ccccn4)CC3)ncnc21)NCCC1=CCCCC1	205
Cc1cc(C[C@@H]2CCC[C@H]2N(Cc2ccncc2)Cc2cccs2)on1	-53
SMILES	Tgondii IFNg
CO[C@@H]1[C@H](N(C)C(=O)c2ccccc2)C[C@H]2O[C@]1(C)n1c3ccccc3c3c4c(c5c6ccccc6n2c5c31)C(=O)NC4	-84*
O=c1cc(Nc2cccc(C(F)(F)F)c2)nc[nH]1	-103*
O=S(=O)(NCc1csc2ccc(Cl)cc12)c1ccccc1	-14
Cc1noc(-c2ccccc2OCC(=O)N2CCCC(c3nc4ccccc4cc3N)C2)n1 (centres undefined)	36
COc1ccc2c3c([nH]c2c1)[C@H](CO)N(S(C)(=O)=O)CC31CCN(CC2CCCC2)CC1	130
CN(C)C(=O)CCCn1cnc(-c2ccccc2)c1-c1cc2ccccc2[nH]1	-6
Cc1cnc(C)c(-c2cc(N)nc3[nH]ccc23)n1	196
CCc1nc(SCC(=O)NC(C)CN2CCc3ccccc3C2)n[nH]1 (centres undefined)	12
OCCOCCN1CCN(C(c2ccccc2)c2ccc(Cl)cc2)CC1 (centres undefined)	-97*!
Cn1cnnc1-c1cccc(NS(=O)(=O)c2ccc3[nH]c(=O)sc3c2)c1	19
CCc1nc(N)c(C#N)c(-c2ccccc2)c1C	12
O=C(Cn1c(=O)cc(-c2nc(C3CC3)no2)c2ccccc21)NCc1ccc(Cl)cc1	44
O=C(Nc1cc(-c2ccccn2)no1)c1cccc2[nH]ccc12	273
Cc1nn(Cc2nc(-c3ccc(NC(=O)c4ccc(C#N)cc4)cc3)oc2C)c(C)c1C	184
Cc1nn(C)cc1-c1ccnc(NCc2nc3c(s2)CCCC3)n1	-35
Cc1ccc(S(=O)(=O)N2CCC3(CC2)OC(C(=O)N(C)C)Cn2ccnc23)cc1 (centres undefined)	-54
COCC1C(=O)N(CC2CC2)CC12CCN(Cc1nccs1)CC2 (centres undefined)	25
Nc1ccc(N)c(C(=O)O)c1	-18
CCCN1CCC(Cc2noc([C@@H]3CCCCN3)n2)CC1	-9
Cc1c(CN(C)C(=O)c2cccc(C#CC(C)(C)O)c2)cnn1C	-1
Cc1ccccc1NC(=O)c1ccc2ccc(N3CCN(C)CC3)n2c1	-2
COc1cc2c(cc1OC)CN(Cc1c(C(C)C)[nH]c3ncccc13)CC2	-38
CN(C)c1ccccc1C(=O)N1CCCC(CNC(=O)c2ccccc2Cl)C1 (centres undefined)	3
c1ccc(CO[C@@H]2CC[C@@H]3[C@@H]2OCCN3c2ncccn2)nc1	-4
COc1ccc(S(=O)(=O)N(C)C[C@@H]2Oc3c(NC(=O)c4nc5ccccc5s4)cccc3C(=O)N([C@H](C)CO)C[C@H]2C)cc1	-4
SMILES	Tgondii IFNg
COc1cccc(C(=O)N2CCC(C(=O)N3CCN(C)C(C(=O)O)C3)CC2)c1 (centres undefined)	7
Cc1noc(C)c1CN1CCCC(O)(CO)CC1 (centres undefined)	-21
O=C(c1ccccc1Cl)N1CCc2c([nH]c3ccccc23)C1c1ccc(F)cc1 (centres undefined)	-67
Cc1ccccc1-c1noc(CCCC(=O)N2C[C@H]3CC[C@H]2C3)n1	31
COc1ccc(-c2nc(C)c(CCNS(=O)(=O)c3ccc4ccccc4c3)s2)cc1OC	-29
CCc1nnc(-c2ccc3ccn(CC(=O)Nc4cc(C)ccn4)c3c2)o1	-20
COc1cc(NC(=O)NC2Cc3ccccc3C2)cc(OC)c1	-6
CN(C)C(=O)CN1C[C@]23CN(Cc4cnn(C)c4)C[C@@H](C[C@@H]2S1(=O)=O)O3	-108*
COc1ccc(CCC(=O)N2CCC3(CC2)Nc2cc(F)ccc2-n2cccc23)cc1	-75*
COc1ccc2nc(NC(=O)CN3C(=O)CCc4cc(Br)ccc43)sc2c1	207
COc1cccc2c1C(=O)c1c(O)c3c(c(O)c1C2=O)C[C@@](O)(C(C)=O)C[C@@H]3OC1CC(N)C(O)C(C)O1 (some centres undefined)	-75*
O=C(Cn1ncc2c(N3CCCCC3)ncnc21)NCc1ccncc1	-29
CC(=O)N1C2CN(Cc3ccc(C)o3)CC2C[C@@H]1C(=O)NCC1CC1 (some centres undefined)	-22
CCCCCCCCCCCCCCCCCCc1ccc(C(=O)/C=C/C(=O)O)cc1	7
Cc1ccc(-c2nnc(-c3nc(NCc4ccccc4F)c4ccccc4n3)o2)cc1	66
Cc1ccc2oc(C(=O)NCCOc3nonc3C)cc2c1	-4
COc1ccccc1CNc1nc(-c2nnc(-c3ccc(C)cc3)o2)nc2ccccc12	301
Cc1[nH]c2ccccc2c1CCNCc1ccc(/C=C/C(=O)NO)cc1	-82*!
COC(=O)C1=C(C)NC(C)=C(C(=O)NCCCN2CCC(c3ccccc3)(c3ccccc3)CC2)C1c1ccc([N+](=O)[O-])cc1 (centres undefined)	-76*
Cc1cnn(Cc2nc(-c3ccc(NC(=O)c4ccc(F)cc4Cl)cc3)oc2C)c1	-45
Cc1cc(C)c2c(NC3CCNCC3)n[nH]c2n1	29
CN1C(=O)CCc2cc(NS(=O)(=O)c3ccc(Cl)c(Cl)c3)ccc21	-87*

Screens as filed in PubChem.
